Source: PubChem BioAssay
Candida biofilm: kills Candida albicans biofilms. C. albicans biofilm + clotrimazole, Alamar Blue. inhibition, % at 6 µM. 85,000 compounds, 0.14% hits. AID 834;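 active = inhibition above 20%; inactive = inhibition below 20%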;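 also: preformed 24 hr biofilms exposed to compound for 48 hr; 0% = biofilm without compound and 100% = blank killed by clotrimazole plus chlorhexidine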
Smad3 inh: inhibitors of human Smad3 transcription factor binding | inhibition, % at 25 µM | 88,000 compounds, 0.29% hits | P84022 | AID 630 | TR-FRET Smad3/Dy647-FoxH1 peptide binding, europium anti-His;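 active = compounds that reduce the energy-transfer binding signal between the protein and its labelled peptide by more than half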;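 also: 0% = Smad3 plus labelled peptide maximal FRET and 100% = peptide-only background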
Target sequence (P84022 whole entry, looked up): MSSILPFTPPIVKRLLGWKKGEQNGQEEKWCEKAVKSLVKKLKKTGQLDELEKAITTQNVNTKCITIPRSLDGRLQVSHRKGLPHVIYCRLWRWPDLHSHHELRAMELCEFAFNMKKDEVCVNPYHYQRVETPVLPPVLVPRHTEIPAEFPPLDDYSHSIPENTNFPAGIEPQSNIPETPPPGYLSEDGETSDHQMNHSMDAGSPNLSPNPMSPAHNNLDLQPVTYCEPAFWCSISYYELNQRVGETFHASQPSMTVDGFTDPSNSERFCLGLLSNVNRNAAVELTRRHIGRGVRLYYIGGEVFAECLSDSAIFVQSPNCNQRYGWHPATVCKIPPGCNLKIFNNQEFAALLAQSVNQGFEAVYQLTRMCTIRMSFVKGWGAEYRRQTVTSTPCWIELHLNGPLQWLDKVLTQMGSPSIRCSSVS
ERa SRC1 pot: enhances coactivator binding to human estrogen receptor alpha. P03372. TR-FRET ERalpha-LBD/SRC-Cy5 coactivator binding, 2 h; 100 = basal binding, no effect. coactivator binding (% of control), % at 25.6 µM. 86,000 compounds, 1.3% hits. AID 639; in the data active = activity above about 200%;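 also: binding measured in presence of low estradiol as agonist stimulus; 0% = peptide alone without receptor and 100% = receptor with peptide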
ERb coact inh: blocks coactivator binding to human estrogen receptor beta. TR-FRET ER-beta LBD / SRC1-Cy5 peptide binding; receptor agonist-loaded with 1 µM estradiol. inhibition, % at 25.6 µM. 86,000 compounds, 1.3% hits. AID 633;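 active = compounds whose percent inhibition of the receptor-coactivator binding signal exceeds about 50% in the single-dose screen, limit read from the data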;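 also: 0% = receptor plus peptide wells without compound and 100% = peptide-only wells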
FAK inh: FAK (human) kinase inhibition | Q05397 | AID 727 | inhibition, %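 (tested at 7 µM)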 | biochemical FAK kinase activity assay | 97,000 compounds, 0.84% hits; in the data active = inhibition above about 19%;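 also: 0% = DMSO and 100% = reference compound high control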
ERa SRC1 inh: ER-alpha (human) coactivator binding inhibition; P03372; TR-FRET ER-alpha LBD / SRC-1 peptide, estradiol-bound; inhibition, % at 25.6 µM; 86,000 compounds, 1.7% hits; in the data active = inhibition above about 50%;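 also: 0% = receptor plus peptide control and 100% = peptide only without receptor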
An asterisk follows results filed as active; / = not tested or not shown; [ ] = dose if it differs, or a comment. A selection: hits, their analogues and other compounds. The true share with any hit is near 3.3%.

SMILES	Candida biofilm	Smad3 inh	ERa SRC1 pot	ERb coact inh	FAK inh	ERa SRC1 inh
C[C@H](Br)C(=O)Nc1ccc(C(=O)O)c(O)c1	/	3.1	/	/	/	/
CC1(C)C(=O)Nc2ccccc2N1C(=O)COC(=O)C12CC3CC(CC(O)(C3)C1)C2	5.7	-11.9	54.0	78.4*[fluorescence artefact?]	10.7	88.0*[fluorescence artefact?]
COc1ccc(-c2nnc(SCC(=O)NCc3ccco3)o2)cc1	8.4	9.1	68.8	20.3	-3.3	22.2
COc1ccc(CNC(=O)c2noc3c2CCCCC3)cc1	5.4	-2.0	100.0	-8.4	/	-6.8
O=C(Cc1cccs1)Nc1nnc(CCc2ccccc2)s1	-3.6	-11.1	102.5	19.5	0.7	15.7
CCCCNC(=O)Nc1ccon1	0.6	-3.2	104.3	99.0*[fluorescence artefact?]	-1.4	-2.5
CC(C)CCNC(=S)Nc1ccc(F)cc1	/	/	/	/	2.2	/
O=C(Nc1nccs1)C1CCN(S(=O)(=O)c2cccnc2)CC1	21.1*	3.1	100.1	3.3	/	-1.8
O=C(CSc1nnc(-c2ccc(OC(F)F)cc2)o1)NC(=O)NCc1ccco1	4.0	6.4	112.4	53.1*	11.1	67.5*
O=C1NN(c2ccccc2)C(=O)/C1=C\c1cccc(OC(=O)c2cccs2)c1	8.3	22.4	116.7	8.5	-4.4	36.6
CN1CCN(CN2C(=O)[C@H]3[C@H]4C=C[C@@H]([C@@H]3C2=O)[C@H]2[C@@H]3C(=O)N(CN5CCN(C)CC5)C(=O)[C@@H]3[C@@H]42)CC1	/	56.5*	/	/	/	/
CCOC(=O)c1cc(C#N)c(SCc2cccc3ccccc23)nc1C	1.0	3.6	149.7	-13.3	-1.4	-3.3
COC(=O)c1sccc1NC(=O)c1ccc(OC)c(OC)c1	6.2	-9.9	145.0	7.8	0.7	-0.1
O=c1c2ccccc2c2ccccc2c(=O)n1-c1cc2c3ccccc3ccc2c2ccccc12	/	86.2*	/	/	/	/
COc1cccc(NC(=O)c2nnn(Cc3ccc(Br)cc3F)c2N)c1	3.9	-9.4	269.9*	-24.2	/	-3.5
COC(=O)c1c(C(=O)OC)n(CCCN)c2ccc(C)cc12	8.7	11.8	119.9	-3.9	18.1	-6.6
Cc1nn(CC(=O)NC(C)c2ccccc2)c(=O)c2ccccc12 (centres undefined)	3.8	4.2	124.9	-14.1	/	-4.5
O=C(Cn1c(=O)oc2cc(S(=O)(=O)N3CCCCCC3)ccc21)NC1CCCCC1	-4.1	3.7	348.5*	38.3	/	31.8
COC(=O)c1ccccc1NC(=O)c1noc2c1CCCC2	2.7	-3.0	113.6	-5.6	/	-5.5
c1coc(-c2nn3c(-c4ccco4)nnc3s2)c1	8.7	7.0	76.4	55.4*	4.2	57.7*[fluorescence artefact?]
COc1ccc(-c2cc(C#N)nc(N3CCNCC3)n2)cc1	5.4	0.6	305.2*[fluorescence artefact?]	35.8	12.8	32.6
Cn1c(=O)[nH]c(=O)c2c1nc1n2CCCN1CCc1ccccc1	6.1	8.4	75.8	61.9*	-1.3	64.6*
CCCCCCC1NC(C(=O)O)CS1 (centres undefined)	/	/	/	/	5.5	/
Cc1ccc2c(c1)c1cccc3c1n2CCN3CCC(N)=O	11.3	-0.7	71.8	60.2*[fluorescence artefact?]	11.8	10.6
Cc1cccc(NC(=O)N2CCC(c3nc4ccccc4o3)CC2)c1	5.6	2.1	123.3	-4.2	/	-12.9
SMILES	Candida biofilm	Smad3 inh	ERa SRC1 pot	ERb coact inh	FAK inh	ERa SRC1 inh
COCc1cc(C)nc(SCC(=O)Nc2ccc(C)c(C)c2)c1C#N	4.7	9.4	207.8*[fluorescence artefact?]	2.6	/	-6.8
N#C/C(=C(/O)C(=O)O)c1ccc(-c2cccc3ccccc23)cc1	/	2.5	/	/	/	/
CCc1ccc(-n2nc3ccc(NC(=O)c4ccc5c(c4)OCO5)cc3n2)cc1	2.9	3.7	362.4*[fluorescence artefact?]	14.3	-1.1	37.0
Cc1[nH]c2ccccc2c1C(c1ccccn1)N1CCC(C(N)=O)CC1 (centres undefined)	4.0	4.0	65.7	15.4	1.3	18.9
CCC(=O)Nc1nonc1-c1nc2ccccc2n1N(C(=O)CC)C(=O)CC	8.3	-0.9	59.2	49.8	2.0	58.6*
COc1cc(C(=O)NCc2ccc(C)cc2)ccc1OCc1c(C)noc1C	6.5	8.7	104.1	-13.9	1.0	-8.7
Cc1ccc(-c2nnn(CC(=O)N(CC(=O)NCc3ccccc3)c3cccc(C)c3C)n2)o1	9.0	1.3	101.7	2.8	1.4	2.6
O=C(Nc1ccc(N2CCOCC2)cc1)C1CCCN(S(=O)(=O)c2cccc(C(F)(F)F)c2)C1 (centres undefined)	1.1	-5.3	103.8	85.2*[fluorescence artefact?]	1.5	-4.3
O=C(Nc1ccc2oc(-c3ccccc3Cl)nc2c1)c1ncn[nH]1	-0.4	3.7	224.1*[fluorescence artefact?]	50.0*[fluorescence artefact?]	4.6	66.5*[fluorescence artefact?]
COc1ccc(NC(=O)CC(Cc2ccccc2)C(=O)O)cc1 (centres undefined)	9.8	9.3	105.5	4.5	-6.6	2.6
COc1ccc(CC(=O)Nc2cc(C)c3c(=O)oc4ccccc4c3n2)cc1	17.7	-3.9	243.3*	52.6*[fluorescence artefact?]	/	37.7
COC(=O)c1sccc1NC(=O)c1cc(OC)cc(OC)c1	4.2	-5.2	440.4*[fluorescence artefact?]	28.1	11.5	25.9
O=C1c2ccccc2C(=O)c2c(Nc3ccc4c5c(cccc35)C(=O)c3ccccc3-4)cccc21	/	83.1*	/	/	/	/
O=C1NN(c2ccc(Cl)c(Cl)c2)C(=O)/C1=C/c1cccc(OC(=O)c2cccs2)c1	-3.0	1.0	66.1	27.8	1.0	51.1*
CC(=O)NS(=O)(=O)c1ccc(NC(=O)NC2CCCCC2)cc1	/	/	/	/	-3.0	/
COc1ccc(-c2nn3c(-c4ccccc4)nnc3s2)cc1	7.6	0.0	202.8*[fluorescence artefact?]	-6.3	0.7	-2.1
CC(C)(C)NS(=O)(=O)c1ccc(CCC(=O)NCc2ccco2)cc1	7.2	6.2	91.5	4.2	0.8	1.8
C=CCn1c(-c2ccc(S(=O)(=O)N3CCOCC3)cc2)csc1=Nc1ccccc1	3.1	-2.8	214.8*	-25.4	1.4	-7.0
CN(CC(O)COc1ccc(S(=O)(=O)N2CCOCC2)cc1)C1CCCCC1 (centres undefined)	3.7	-2.8	101.0	78.3*	-0.3	-5.4
CC(C)[C@H](NC(=O)Nc1ccccc1F)C(=O)O	-5.7	-8.8	103.6	-6.6	0.6	-3.7
CCOC(=O)c1c(C#N)c(SCC(=O)Nc2ccc(OC)cc2)nc2c1CN(CC)CC2	0.0	-8.9	262.1*	-1.0	1.0	-2.2
C[N+]1([C@H](CO)Cc2c[nH]c3ccccc23)Cc2ccccc2C1	/	3.4	/	/	/	/
COCCCn1c(Cc2csc(Nc3cccc(Cl)c3)n2)nnc1SCC(=O)OC	2.1	3.6	41.6	60.6*[fluorescence artefact?]	2.9	37.4
Cc1ccc(S(=O)(=O)N[C@H](CN)C(=O)O)cc1	/	-3.1	/	/	/	/
CC(C)C(=O)Nc1ccc2oc(-c3cc(F)c(F)cc3Cl)nc2c1	7.6	2.6	217.3*	13.0	-1.6	5.3
Nc1nc(N2C(=O)C3CC=CCC3C2=O)nn1-c1ccccc1 (centres undefined)	-0.4	13.3	116.3	-7.5	-3.3	56.7*
